Data reported in PubChem BioAssay AID1159580 (chemical genetic matrix, 2015).
The whole screen tested about 5,500 compounds, of which about 2,000 (36%) were called active. Roughly 18% stayed inconclusive and do not appear here. No stated cut-off is given here; in the data, active means normalized growth mostly below about 0.91 (no sharp cut-off); inconclusive means no clear call, values can overlap the other calls; inactive means mostly above about 0.92. This is one part of the list.

Experiment: chemical genetic growth profiling, strain panel (AID 1159580);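 further: tested at 20 µM; growth read once vehicle control cultures reached saturation at 30 °C; 1 = growth at the plate median or of vehicle wells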
Conditions: growth OD

Measured: normalized growth

CC1=C(/C=C/C(C)=C/C=C/C(C)=C/C=C/C=C(C)/C=C/C=C(C)/C=C/C23OC2(C)CC(O)CC3(C)C)C(C)(C)CC(O)C1 (configuration not stated)
inactive: S. cerevisiae deletion strains, locus YBR021W, strain FUR4, stronger effect = lower value 1 | S. cerevisiae deletion strains, locus YBR229C, strain ROT2, stronger effect = lower value 1.01 | S. cerevisiae deletion strains, locus YCL029C, strain bik1, stronger effect = lower value 1.02 | S. cerevisiae deletion strains, locus YDL035C, strain GPR1, stronger effect = lower value 1.01 | S. cerevisiae deletion strains, locus YDL074C, strain BRE1, stronger effect = lower value 1.03 | S. cerevisiae deletion strains, locus YDL101C, strain DUN1, stronger effect = lower value 1.01 | S. cerevisiae deletion strains, locus YDL185W, strain tfp1, stronger effect = lower value 1 | S. cerevisiae deletion strains, locus YDL192W, strain arf1, stronger effect = lower value 1 | S. cerevisiae deletion strains, locus YDR101C, strain arx1, stronger effect = lower value 1.01 | S. cerevisiae deletion strains, locus YDR162C, strain NBP2, stronger effect = lower value 0.997 | S. cerevisiae deletion strains, locus YDR318W, strain mcm21, stronger effect = lower value 1.01 | S. cerevisiae deletion strains, locus YDR388W, stronger effect = lower value 1.01 | S. cerevisiae deletion strains, locus YDR502C, strain sam2, stronger effect = lower value 1.02 | S. cerevisiae deletion strains, locus YEL061C, strain CIN8, stronger effect = lower value 1.01 | S. cerevisiae deletion strains, locus YER110C, stronger effect = lower value 1.02 | S. cerevisiae deletion strains, locus YER155C, strain BEM2, stronger effect = lower value 1.01 | S. cerevisiae deletion strains, locus YER167W, strain BCK2, stronger effect = lower value 1.02 | S. cerevisiae deletion strains, locus YGL078C, strain dbp3, stronger effect = lower value 0.995 | S. cerevisiae deletion strains, locus YGL086W, strain mad1, stronger effect = lower value 1.05 | S. cerevisiae deletion strains, locus YGL248W, strain PDE1, stronger effect = lower value 1 | S. cerevisiae deletion strains, locus YGR135W, strain pre9, stronger effect = lower value 0.982 | S. cerevisiae deletion strains, locus YGR252W, strain gcn5, stronger effect = lower value 0.987 | S. cerevisiae deletion strains, locus YHR030C, strain SLT2, stronger effect = lower value 1.01 | S. cerevisiae deletion strains, locus YHR079C, strain IRE1 (second series), stronger effect = lower value 1 | S. cerevisiae deletion strains, locus YHR094C, strain hxt1, stronger effect = lower value 1.01 | S. cerevisiae deletion strains, locus YHR129C, strain ARP1, stronger effect = lower value 1.02 | S. cerevisiae deletion strains, locus YHR200W, strain rpn10, stronger effect = lower value 1.01 | S. cerevisiae deletion strains, locus YIL066C, strain RNR3, stronger effect = lower value 1.01 | S. cerevisiae deletion strains, locus YIL073C, strain SPO22, stronger effect = lower value 1.1 | S. cerevisiae deletion strains, locus YIL125W, strain kgd1, stronger effect = lower value 1.01 | S. cerevisiae deletion strains, locus YIR030C, strain dcg1, stronger effect = lower value 1.01 | S. cerevisiae deletion strains, locus YJL095W, strain BCK1, stronger effect = lower value 0.998 | S. cerevisiae deletion strains, locus YJL134W, strain LCB3, stronger effect = lower value 1.01 | S. cerevisiae deletion strains, locus YJL168C, strain set2, stronger effect = lower value 1.01 | S. cerevisiae deletion strains, locus YJL187C, strain SWE1 (second series), stronger effect = lower value 1 | S. cerevisiae deletion strains, locus YJR043C, strain POL32, stronger effect = lower value 0.999 | S. cerevisiae deletion strains, locus YKL009W, strain mrt4, stronger effect = lower value 1.03 | S. cerevisiae deletion strains, locus YKL068W, stronger effect = lower value 1 | S. cerevisiae deletion strains, locus YKL085W, strain MDH1 (second series), stronger effect = lower value 1.01 | S. cerevisiae deletion strains, locus YKL085W, strain MDH1, stronger effect = lower value 1.01 | S. cerevisiae deletion strains, locus YKL190W, strain CNB1, stronger effect = lower value 1.01 | S. cerevisiae deletion strains, locus YKR001C, strain vps1, stronger effect = lower value 1.04 | S. cerevisiae deletion strains, locus YLR039C, strain RIC1, stronger effect = lower value 1.01 | S. cerevisiae deletion strains, locus YLR058C, strain SHM2, stronger effect = lower value 1.01 | S. cerevisiae deletion strains, locus YLR102C, strain apc9, stronger effect = lower value 1.02 | S. cerevisiae deletion strains, locus YLR262C, strain YPT6, stronger effect = lower value 0.973 | S. cerevisiae deletion strains, locus YLR268W, strain sec22, stronger effect = lower value 1.02 | S. cerevisiae deletion strains, locus YLR330W, strain CHS5, stronger effect = lower value 1.02 | S. cerevisiae deletion strains, locus YLR342W, strain FKS1 (second series), stronger effect = lower value 1.06 | S. cerevisiae deletion strains, locus YLR371W, strain rom2, stronger effect = lower value 1.01 | S. cerevisiae deletion strains, locus YLR418C, strain cdc73, stronger effect = lower value 1 | S. cerevisiae deletion strains, locus YML016C, strain PPZ1, stronger effect = lower value 1.01 | S. cerevisiae deletion strains, locus YML032C, strain rad52, stronger effect = lower value 1 | S. cerevisiae deletion strains, locus YML124C, strain tub3, stronger effect = lower value 1 | S. cerevisiae deletion strains, locus YMR078C, strain ctf18, stronger effect = lower value 1.02 | S. cerevisiae deletion strains, locus YMR223W, strain ubp8, stronger effect = lower value 1.01 | S. cerevisiae deletion strains, locus YMR263W, strain SAP30, stronger effect = lower value 1.01 | S. cerevisiae deletion strains, locus YMR307W, strain GAS1, stronger effect = lower value 1.02 | S. cerevisiae deletion strains, locus YNL067W, strain RPL9B, stronger effect = lower value 1 | S. cerevisiae deletion strains, locus YNL153C, strain GIM3, stronger effect = lower value 0.994 | S. cerevisiae deletion strains, locus YNL233W, strain BNI4, stronger effect = lower value 1.02 | S. cerevisiae deletion strains, locus YNL250W, strain rad50, stronger effect = lower value 1.01 | S. cerevisiae deletion strains, locus YNL271C, strain bni1, stronger effect = lower value 1 | S. cerevisiae deletion strains, locus YNL298W, strain CLA4, stronger effect = lower value 0.991 | S. cerevisiae deletion strains, locus YNL307C, strain MCK1, stronger effect = lower value 1.01 | S. cerevisiae deletion strains, locus YNL322C, strain KRE1, stronger effect = lower value 1.01 | S. cerevisiae deletion strains, locus YNR052C, strain pop2, stronger effect = lower value 1 | S. cerevisiae deletion strains, locus YOL006C, strain TOP1, stronger effect = lower value 1.11 | S. cerevisiae deletion strains, locus YOL012C, strain htz1 0.925 | S. cerevisiae deletion strains, locus YOL147C, strain pex11, stronger effect = lower value 1.01 | S. cerevisiae deletion strains, locus YOR061W, strain CKA2, stronger effect = lower value 1.02 | S. cerevisiae deletion strains, locus YOR069W, strain VPS5, stronger effect = lower value 1.02 | S. cerevisiae deletion strains, locus YOR136W, strain idh2, stronger effect = lower value 1 | S. cerevisiae deletion strains, locus YOR144C, strain elg1, stronger effect = lower value 0.998 | S. cerevisiae deletion strains, locus YOR184W, strain ser1, stronger effect = lower value 1.03 | S. cerevisiae deletion strains, locus YOR316C, strain cot1, stronger effect = lower value 1.03 | S. cerevisiae deletion strains, locus YPR119W, strain clb2, stronger effect = lower value 0.994 | S. cerevisiae deletion strains, locus YPR141C, strain kar3, stronger effect = lower value 1.01 | S. cerevisiae deletion strains, locus YPR163C, strain tif3, stronger effect = lower value 1.01 | S. cerevisiae deletion strains, locus YPR167C, strain met16, stronger effect = lower value 1.01 | S. cerevisiae deletion strains, strain wtn01, stronger effect = lower value 1.02 | S. cerevisiae strains, strain wild type, stronger effect = lower value 1.01
